Molecules are shown by their SMILES. Screen size: about 310,000 compounds; about 1,200 (0.39%) were called active. These entries were drawn from the full list. Measured potencies and affinities stand elsewhere. Unmarked numbers belong to inactive results. The rule behind the calls is not given here.

The experiment deals with Large T antigen (Simian virus 40) (UniProt P03070). Description: TAg ATPase/helicase activity blockers – biochemical (AID 1903). Conditions: SV40 large T antigen ATPase/helicase inhibition assay; at 20 µM; hits give high values.
Chain of Large T antigen (Simian virus 40) (P03070 whole entry, looked up): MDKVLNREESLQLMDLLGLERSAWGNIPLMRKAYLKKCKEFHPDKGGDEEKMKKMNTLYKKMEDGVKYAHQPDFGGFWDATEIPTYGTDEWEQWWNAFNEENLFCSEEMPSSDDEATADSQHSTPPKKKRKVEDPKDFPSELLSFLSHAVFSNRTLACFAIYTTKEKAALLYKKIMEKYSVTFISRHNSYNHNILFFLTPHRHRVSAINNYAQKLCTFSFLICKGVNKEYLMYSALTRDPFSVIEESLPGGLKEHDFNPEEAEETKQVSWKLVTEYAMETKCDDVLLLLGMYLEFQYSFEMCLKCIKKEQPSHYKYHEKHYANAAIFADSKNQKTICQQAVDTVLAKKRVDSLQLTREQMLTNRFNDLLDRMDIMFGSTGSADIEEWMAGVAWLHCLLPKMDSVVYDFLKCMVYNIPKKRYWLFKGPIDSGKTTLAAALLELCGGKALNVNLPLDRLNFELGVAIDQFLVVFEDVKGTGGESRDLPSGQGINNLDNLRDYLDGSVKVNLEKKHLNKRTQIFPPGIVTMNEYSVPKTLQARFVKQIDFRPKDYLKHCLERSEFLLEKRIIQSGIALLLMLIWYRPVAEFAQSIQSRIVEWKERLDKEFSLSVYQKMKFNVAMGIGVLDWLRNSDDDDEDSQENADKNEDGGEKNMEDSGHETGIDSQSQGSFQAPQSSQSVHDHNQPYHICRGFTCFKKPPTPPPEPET
On to `Cc1ccc(S(=O)(=O)n2nccc2-c2c(-c3ccc(Cl)cc3)noc2C)cc1`, for which the inhibition is 6.88%.

For `O=C(O)c1ccc(NC(CSCc2ccc(F)cc2)C(=O)O)c([N+](=O)[O-])c1` (stereo not given), the inhibition is -4.05%.

On to `O=C(c1cc2ccccc2o1)N1CCC(N2CCC(C(=O)N3CCCC3)CC2)CC1`, for which the inhibition is 5.34%.

Take `COc1ccc(/C=C2\SC(=S)N(NS(=O)(=O)c3ccccc3)C2=O)c(OC)c1`: the inhibition is 11.9%.

Take `O=S(=O)(NCC1CCCO1)c1ccc(Cl)cc1` (stereo not given): the inhibition is 1.99%.

On to `O=C(c1cc([N+](=O)[O-])ccc1N1CCCC1)N1CCCCC1`, for which the inhibition was 1.67%.

Regarding `Cc1cc(-n2c(C)cc(C(=O)CN3C(=O)NC4(CCCCCC4)C3=O)c2C)no1`, the inhibition was -2.03%.

`Oc1c(C=Nc2ccccc2)sc2ccccc12`: the inhibition is 21.4%.

Consider `O=C1CCCC(O)=C1C=Nc1cccc(C(F)(F)F)c1`, for which the inhibition is 2.45%.

As for `CC1(C)CC(=O)C(C=Nc2ccc(N)cc2)=C(O)C1`, the inhibition is 28.8%.

For `COc1ccc(N=CC2=C(O)CCCC2=O)cc1`, the inhibition is 18.6%.

Turning to `O=C1CC(c2ccccc2)CC(O)=C1C=Nc1ccc(O)cc1` (stereo not given), the inhibition is 30.3%.

Take `CC1(C)CC(=O)C(C=Nc2ccccc2)=C(O)C1`: the inhibition was -6.01%.

In the case of `CCOC(=O)c1cnc(-n2nc(C)cc2C)nc1NCc1ccc2c(c1)OCO2`, the inhibition is 17.1%.

As to `Cc1ccc(C)c(NC(=O)c2cc(-c3ccccc3O)n[nH]2)c1`, the inhibition was 3.34%.

Consider `O=C(NC1CCCC1)C1CCN(C(=O)NCc2ccccc2)CC1`, for which the inhibition was 8.69%.

With `CC(=O)c1cc2c(cc1N(C(=O)c1ccco1)C(C(=O)NC1CCCC1)c1ccccc1F)OCO2` (stereo not given), the inhibition is 1.47%.

Take `C/C(=N\NC(=O)c1cc(C)[nH]n1)c1ccc(-c2ccccc2)cc1`: the inhibition was 5.47%.

Consider `CC(C(=O)NC1CCCCC1)N1C(=O)C2C3C=CC(C3)C2C1=O` (stereo not given), for which the inhibition is 3.95%.

Regarding `N#CC(C#N)=C1C=CC=CN1/C(=C\c1ccccc1)C(=O)c1cccs1`, the inhibition is 4.44%.

With `N#CC(C#N)=C1C=CC=CN1/C(=C\c1ccco1)C(=O)c1ccc(-c2ccccc2)cc1`, the inhibition was 28.2%.

In the case of `COCCN(CCOC)S(=O)(=O)c1ccc(C(=O)NC2CCN(Cc3ccccc3)CC2)cc1`, the inhibition is 4.79%.

In the case of `CCOC(=O)N1CCN(Cc2cccs2)CC1`, the inhibition is 5.2%.

As to `O=C(O)[C@@H](O)[C@H](O)C(=O)O`, the inhibition is 16.5%.

For `O=C(O)[C@H](O)[C@@H](O)C(=O)O`, the inhibition is 3.59%.

For the compound `Cc1c(O)ccc2c(=O)c(-c3nncn3-c3ccccc3)coc12`, the inhibition is 2.48%.

As for `COC(=O)c1ccc(-c2nc(O)c3cnccn23)cc1`, the inhibition was 4.33%.

For `CSc1ccc(-c2nc(O)c3cnccn23)cc1`, the inhibition is 27.6%.

`O=C(NNC(=O)c1ccc(O)cc1O)c1ccc(-c2ccccc2)cc1`: the inhibition is 3.4%.

In the case of `OCC1CCCN(C(=S)Nc2ccc(Oc3ccccc3)cc2)C1` (stereo not given), the inhibition is 5.94%.

Regarding `CC1CCCN(C(=S)Nc2ccc(Nc3ccccc3)cc2)C1` (stereo not given), the inhibition is 14.1%.

As for `CN1CCN(c2nc3c(c(=O)n(C)c(=O)n3C)n2Cc2ccc(Cl)cc2)CC1`, the inhibition was 3.78%.

With `CC(C)Sc1nc2c(c(=O)n(C)c(=O)n2C)n1Cc1ccc(Cl)cc1`, the inhibition is 3.02%.

For the compound `O=C(CCN1CCN(c2ccc(Cl)cc2)CC1)Nc1nccs1`, the inhibition is 17.1%.

In the case of `COC(=O)c1ccc(CN2CCC(n3nccc3NC(=O)C3CCCC3)CC2)cc1`, the inhibition was 20%.

In the case of `O=C(COC(=O)C1(c2ccccc2)CC1)NNC(=O)c1ccccc1`, the inhibition is 11.2%.

Take `COc1cc(C=O)ccc1OCCOCCOc1cc(C)ccc1Cl`: the inhibition was 10.5%.

In the case of `O=C(c1ccc(-c2ccc([N+](=O)[O-])cc2)o1)N1CCCCC1`, the inhibition was 9.33%.

Take `Cc1ccc(N2NC(=O)/C(=C/c3ccc(-c4ccc(Cl)c(C(=O)O)c4)o3)C2=O)cc1C`: the inhibition is 33.6%.

As to `Cc1ccc(N2NC(=O)/C(=C/c3ccc(-c4ccc(Cl)c(C(=O)O)c4)o3)C2=O)cc1`, the inhibition was 14.8%.

As to `O=C(O)c1cc(-c2ccc(/C=C3\NC(=O)N(c4ccc(Cl)cc4)C3=O)o2)ccc1Cl`, the inhibition was 31.3%.

`CCOC(=O)CN1C(=O)S/C(=C\c2ccc(-c3ccc(C(=O)O)c(Cl)c3)o2)C1=O`: the inhibition is 17%.

As for `C#CCN1C(=O)S/C(=C\c2ccc(-c3ccc(Cl)c(C(=O)O)c3)o2)C1=O`, the inhibition is 11.9%.

Regarding `O=C(O)c1cc(-c2ccc(/C=C3/SC(=S)N(Cc4ccccc4)C3=O)o2)ccc1Cl`, the inhibition was 24.7%.

Turning to `O=C(CCN1C(=O)C2CC=C(Cl)CC2C1=O)Nc1ccccc1O` (stereo not given), the inhibition was 3.99%.

For `C/C(=N\Nc1ccc(C(=O)O)cc1)c1ccc(S(=O)(=O)NCc2ccco2)cc1`, the inhibition was 11%.

With `CCc1cccc(C)c1NC(=O)c1ccc2c(c1)CCN2S(C)(=O)=O`, the inhibition is 1.63%.

For `Nc1ccc2c(c1)Cc1cc([N+](=O)[O-])ccc1-2`, the inhibition was 7.98%.

In the case of `Nc1ccc2c(c1)C(=O)c1ccccc1C2=O`, the inhibition was 7.9%.

For the compound `CC(=O)N1CCN(C(=O)CSc2nc3c(cnn3-c3ccccc3)c(=O)[nH]2)CC1`, the inhibition was 2.65%.

On to `Cc1cccc2cc(CN(CCCN3CCOCC3)Cc3nnnn3C(C)(C)C)c(=O)[nH]c12`, for which the inhibition is 10%.

Regarding `O=C(Nc1ccccc1Cl)N1CCSc2ccccc21`, the inhibition was 5.32%.

`COc1cccc(-n2c(SCC(N)=O)nc3ccccc3c2=O)c1`: the inhibition is 4.09%.

With `CCCn1c(=O)c2ccccc2n2c(SCC(=O)c3ccccc3)nnc12`, the inhibition is 16.8%.

Take `COCCCn1c(=O)c2ccccc2n(Cc2ccccc2)c1=O`: the inhibition was 7.67%.

As for `Cc1nnc2n(-c3ccccc3)c(=O)c3ccccc3n12`, the inhibition was -1.7%.

Regarding `COCCCn1c(=O)c2ccccc2c2ccccc2c1=O`, the inhibition was -0.58%.

Consider `CCCCn1c(=O)c2ccccc2c2ccccc2c1=O`, for which the inhibition was 3.41%.

Regarding `CCCn1c(=O)c2ccccc2n2c(SCC(N)=O)nnc12`, the inhibition is 9.05%.

Consider `CCCCCn1c(=O)c2ccccc2n2c(CCl)nnc12`, for which the inhibition is 15.8%.

One may read the inhibition as the change of the read-out against control, counted positive when it falls.

The record behind these values is PubChem BioAssay AID1903 (Southern Research Specialized Biocontainment Screening …, 2009).
